High-throughput results (PubChem)
KDM5B inh = inhibitors of human KDM5B histone demethylase; AID 1347165; Q9UGL1; actives 2.6% (n = 220,000); Potency, µM (series often up to 57.7 µM), hits mostly inhibitors; KDM5B demethylase, FDH-coupled NADH fluorescence (FDH is formaldehyde dehydrogenase); further: potency means the concentration at half of the fitted maximal effect; 0% is about no effect; nearly all actives have a fitted effect of over 70% in size
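qHTS format, multiple compound concentrations. Buffer 50 mM HEPES pH 7.5/0.01% Tween-20; 200 nM KDM5BΔAP final; 10 min compound preincubation; substrate-mix levels 12.5 µM peptide, 25 µM α-KG, 0.25 mM NAD⁺; 30 min RT; ΔRFU.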
SNCA expr inh = reduces expression of the alpha-synuclein gene. Potency, µM (titrated, usually from 57.2 µM), for the others: at the top dose activity change, negative = inhibition, actives largely listed as inhibitors. actives 0.17% (n = 140,000). HEK-293 SNCA-luciferase knock-in, luminescence, 24 h;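 further: potency means the concentration at half of the fitted maximal effect; plate controls were DMSO cells for no effect and cell-free wells for full effect; nearly all actives have a fitted effect of over 45% in size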
HEK293 viab = counter-screen for SNCA expression inhibitors: cell viability; HEK-293-SNCA-luc viability, GF-AFC fluorescence, 24 h; Potency, µM (titrated, usually from 57.1 µM), for inactives: at the highest dose activity change, negative = cytotoxicity, most hits filed as cytotoxic; actives 0.12% (n = 150,000);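 further: potency means the concentration at half of the fitted maximal effect; 0% = DMSO-treated cells and -100% = medium-only wells without cells; nearly all actives have a fitted effect of over 30% in size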
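HEK-293-SNCA-luc cells (1500/well) plated 24 h, then exposed 24 h to a dilution series; GF-AFC added 30 min at 37C, fluorescence 405/540 nm; normalised to medium-only and DMSO wells, Hill fit.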
IP6K1 inhibitor = IP6K1 kinase inhibition; Q92551; IP6K1 kinase, ADP-Glo luminescence, 2 h; active compounds read low; activity change, % (series mostly up to about 58 µM); actives 0.81% (n = 140,000); in the data active means activity change below about -25%; further: on the % scale 0 is the no-effect control and ±100 the full control effect
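ADP-Glo luminescence measures ADP made by human IP6K1 during a 2 h RT reaction with ATP/IP6 (mix at 1.3 mM/130 uM); top library doses 57.5 and 19.1 uM final.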
IP6K1 conf = confirmation of human IP6K1 inhibitors; Potency, µM (highest dose often 49 µM), without a hit: at the top dose activity change, negative = inhibition, actives largely listed as inhibitors; recombinant IP6K1 kinase, ADP-Glo luminescence, 2 h; actives 13% (n = 1,200); shares compounds with IP6K1 inhibitor; further: potency means the concentration at half of the fitted maximal effect; on the % scale 0 is the no-effect control and ±100 the full control effect; nearly all actives have a fitted effect of over 65% in size
* hit, by the source's call; i = inactive; ? = inconclusive; · = no result shown; ! = not active in a repeat; [ ] = dose if it differs, or a comment. Rows were chosen to be rich in hits. Some 2.9% of all compounds tested hit in one or more screens of this group. Unless noted, the call rests on the fitted dose curve; in most records, active means well fitted curve in the direction sought with a large enough effect; inconclusive means small, poorly fitted or top-dose-only effect, or another doubt; inactive means no such curve, though single readings can be large; an effect the other way counts as inactive or inconclusive.

SMILES	KDM5B inh	SNCA expr inh	HEK293 viab	IP6K1 inhibitor	IP6K1 conf
Cn1nc(-c2ccccc2)cc1[C@H]1CN2CC[C@H]1C[C@@H]2CNS(=O)(=O)Cc1ccccc1	i	5%	-2%	-7	·
CCOC(=O)[C@H]1CN(C(=O)c2ccc(OC)c(OC)c2)[C@]2(C)C(=O)N(CC3CC3)c3ccccc3[C@H]12	·	·	·	-1	·
CCN(CC)C(=O)[C@@H]1C=C2c3cccc4[nH]cc(c34)C[C@H]2N(C)C1	·	16%[87.6 µM]	58%[87.6 µM]	-72*	2%
O=C(NC1CCCCC1)OC[C@H]1C[C@@H]2CCN1C[C@@H]2c1cc(C2CCCC2)nc(-c2ccncc2)n1	?	-26%	-19%	10	·
CC(C)CCN(C1CCNCC1)C1CCOCC1	?	-9%	-7%	-9	·
COc1cc2c(cc1OCc1ccccc1)NC(=O)C21CCN(Cc2nccs2)CC1	i	35%[87.6 µM]	-17%[87.6 µM]	-33*	?
COc1ccc(-c2cc([C@H]3CN4CC[C@H]3C[C@@H]4CNC(=O)C(C)(C)C)nc(C)n2)cc1OC	32µM*	6%	2%	1	·
COc1ccc(NC(=O)N2[C@H]3CC[C@@H]2c2cncnc2C3)c(C)c1	i	-24%	-6%	-5	·
CC1=C(O)C(=O)C=C2C1=CC=C1[C@@]2(C)CC[C@@]2(C)[C@@H]3C[C@](C)(C(=O)O)CC[C@]3(C)CC[C@]12C	·	7.6µM*	22µM*	·	·
O=C1Nc2ccccc2C12CCN(Cc1ccc(C(F)(F)F)cc1)CC2	i	?	-13%	-32*	?
CCCCCOc1cc2c(cc1-c1cc(/C=C/C(=O)O)ccc1O)C(C)(C)CCC2(C)C	·	·	?	-27*	?
O=C(Cc1c(F)cccc1Cl)N1CCN(Cc2ccccc2)CC(O)C1 (configuration not stated)	?	-16%	7%	-13	·
C[C@@]12OC(=O)[C@]1([C@@H](O)[C@@H]1C=CCCC1)NC(=O)[C@H]2CCCl	·	0.14µM*	?	·	·
CCCN1CC[C@@H](CO)N(C)c2nc(C)ccc2C1	?	-15%[87.6 µM]	4%[87.6 µM]	25	·
COc1cc2c(cc1Oc1cccc(N(C)C)c1)NC(=O)C21CCN(c2ncccn2)CC1	?	-11%	-16%	-9	·
O=C(O)CCCC(=O)N1C[C@@H]2C[C@H](C1)c1ccc(-c3ccc(Cl)cc3)c(=O)n1C2	40µM*	-5%[87.6 µM]	4%[87.6 µM]	-3	·
COc1nn(CSP(=S)(OC)OC)c(=O)s1	·	-35%	?	-46*	10µM*
CCOc1ccc2c(n1)CCNC2	i	17%	3%[12.5 µM]	-26*	-4%
CC(=O)c1ccc(NC(=O)NC[C@H]2C[C@@H]3CCN2C[C@@H]3c2cc(-c3ccco3)nc(C)n2)cc1	i	5%	-4%	-14	·
Cc1nc(-c2ccco2)cc([C@H]2CN3CC[C@H]2C[C@@H]3CNC(=O)C2CC2)n1	35µM*	45%[87.6 µM]	-6%[87.6 µM]	-6	·
COC1CC(O[C@H]2CC[C@]3(C=O)C4CC[C@]5(C)[C@@H](C6=CC(=O)OC6)CC[C@]5(O)[C@@H]4CC[C@]3(O)C2)OC(C)C1O[C@@H]1O[C@H](CO)[C@@H](O)[C@H](O)[C@H]1O (some centres not stated)	·	·	?	-1	·
